Assay results as given in PubChem BioAssay (Tox21).
Inconclusive results are not listed. Values without a mark were called inactive. Calls come from the whole dose curve; as a rule, active = well fitted cell-killing curve with a large enough effect in the repeat runs; inconclusive = weak or mixed curves; inactive = no such curve, though single readings can be large or run the other way.

assay: qHTS assay to identify small molecule antagonists of the peroxisome proliferator-activated receptor delta (PPARd) signaling pathway - cell viability counter screen (AID 743213); details: PPARd-bla HEK293H viability, CellTiter-Glo luminescence, 17 h; series mostly up to 62 µM; viability change, negative = cytotoxic: at the top concentration; note: nearly all actives have a fitted effect of over 50% in size
Excerpt: U.S. Tox21 Program National Center for Advancing Translational Sciences [NCATS] NIH Chemical Genomics Center [NCGC] U.S. Environmental Protection Agency [EPA] National Institutes of Environmental Health Sciences [NIEHS] National Toxicology Program [NTP] U.S. Food and Drug Administration [FDA] Tox21 Assay Overview: The peroxisome proliferator-activated receptors (PPARs) are lipid-activated transcription factors of the nuclear receptor superfamily with three distinct subtypes namely PPAR alpha, PPAR delta (PPARd) and PPAR gamma. All these subtypes heterodimerizes with Retinoid X receptor (RXR) and have different physiological functions. […] To identify the compounds that inhibit PPAR-delta signaling, GeneBLAzer PPAR delta UAS-bla HEK293H cell line (Invitrogen, Carlsbad, CA, USA) containing a beta-lactamase reporter gene under the control of an Upstream Activator Sequence (UAS) was used to screen the Tox21 compound library. The cytotoxicity of the Tox21 compound library against the PPARd-bla cell line was tested in parallel by measuring the cell viability using CellTiter-Glo assay (Promega, Madison, WI) in the same wells.
Tox21 Assay Protocol Summary: PPARd-bla cells were dispensed at 3000 cells/5uL/well in 1536-well black wall/clear bottom plates using a Multidrop Combi (Thermo Fisher Scientific, Waltham, MA) dispenser. After the assay plates were incubated at 37 C and 5% CO2 for 5 h, 23 nL of compounds dissolved in DMSO, positive controls or DMSO only was transferred to the assay plate by a Pintool station (Kalypsys, San Diego, CA), followed by addition of 1ul L165041 (300 nM, final concentration in the wells). The assay plates were incubated at 37 C for 17 h, and then 1 uL of LiveBLAzerTM B/G FRET substrate was added using a Bioraptr Flying Reagent Dispenser (FRD) workstation (Beckman Coulter, Indianapolis, IN, USA). The assay plates were incubated at room temperature for 2 h and fluorescence intensity was measured by an Envision plate reader (PerkinElmer, Shelton, CT). For cell viability readout that measures cytotoxicity, 3 ul/well of CellTiter-Glo reagent was added into the assay plates using a Bioraptr FRD. After 30 min incubation at room temperature, the luminescence intensity in the plates was measured using a ViewLux plate reader (PerkinElmer).
% is set by controls: 0 for no effect and ±100 for the full control effect.

SMILES	viability change, negative = cytotoxic
CCOc1cc([N+](=O)[O-])c(OCC)cc1N1CCOCC1	-27.4%
CC(C)(C)NC(N)=O	42.1%
O=C1O[C@@H]2[C@@H](O)[C@H](O)O[C@@H]2[C@H]1O	0.128%
CC(=O)Nc1cccc(C)c1	19.7% [at 80.4 µM]
CC1=C(C(=O)O)N2C(=O)[C@@H](NC(=O)[C@H](N)c3ccc(O)cc3)[C@H]2SC1	18.6%
ClCCCl	1.2%
C=CCCCCCCCCCCCC	-9.52%
CCC(C)(CCC(C)C)C(=O)O (stereo not given)	-5.93%
Oc1ccccc1-c1nnco1	21.8%
CC(=O)OC(C)OC(=O)C(C)c1ccc(-c2ccccc2)c(F)c1 (stereo not given)	9.47%
O=C(NCCN1CCOCC1)c1ccc(Cl)cc1	8.57%
O=S(=O)(O)c1ccc2cc(O)c(S(=O)(=O)O)cc2c1	-2.19%
O=C1c2ccccc2C(=O)c2cc(S(=O)(=O)O)ccc21	-2.65% [at 80.4 µM]
Cc1cc(Cl)c(C)cc1Cl	3.39%
COC(=O)c1ccccc1C(=O)c1ccc(OCCN2CCCCC2)cc1	11.9%
O=C(O)c1cc(Cl)cc([N+](=O)[O-])c1Cl	5.09%
COC(=O)[C@@H]1[C@H]2C[C@H]3c4[nH]c5ccccc5c4CCN3C[C@@H]2CC[C@@H]1O	-8.27%
O=C1c2ccccc2C(=O)N1CCl	-29.7%
O=S(=O)(O)c1cc(O)c2ccc(Nc3ccccc3)cc2c1	-12.5%
C=C1CC/C=C(\C)CC[C@@H]2[C@@H]1CC2(C)C	-0.41%

SMILES	viability change, negative = cytotoxic
CC(=O)/C=C/C1C(C)=CCC(C)C1(C)C (stereo not given)	9.15%
O=C(O)CCSSCCC(=O)O	3.03% [at 80.4 µM]
CC(C)CCCC(C)(C)O	24.5%
OCCCCC(O)CO (stereo not given)	2.69%
O=C(NCCc1c[nH]c2ccccc12)c1cccnc1	9.16%
O=C(OCC1(COC(=O)c2cccnc2)CCCC(COC(=O)c2cccnc2)(COC(=O)c2cccnc2)C1O)c1cccnc1	-5.1%
CC(C)(C)c1cc(CCC(=O)NN)cc(C(C)(C)C)c1O	-2.55%
CCO[Si](CCCS)(OCC)OCC	15.7%
O=C1c2cccc3c2[C@H](CCC3)CN1[C@@H]1CN2CCC1CC2	-6.4%
CC(C)=O	-10.8%
C[C@@H](O)[C@H]1C(=O)N2C(C(=O)O)=C(SCCN=CN)C[C@H]12	-7.58%
Cc1cc(NC(=O)C2=C(O)c3ccccc3S(=O)(=O)N2C)no1	3.4%
CC(C)(C)OC(=O)c1ccc(O)cc1	8.28%
CC1(C)S[C@@H]2[C@H](N=CN3CCCCCC3)C(=O)N2[C@H]1C(=O)O	-2.96%
CCNC(=O)C1CC(C)CCC1C(C)C (stereo not given)	9.81%
COC(=O)C1CC(=O)C(C(=O)OC)CC1=O (stereo not given)	-19.8% [at 6.26 µM]
C=COCCOCCOCCOC=C	27.8%
Cc1cccc2nccnc12	-10.7%
NCCS	11.7%
O=S(O)(O)=S	-0.861% [at 6.26 µM]
